By inhibition is commonly meant the change of the read-out against control, counted positive when it falls.

The source of these data is PubChem BioAssay.

For assay [1], the target named is Sentrin-specific protease 8 (Homo sapiens) (UniProt Q96LD8). Put plainly: human SENP8 peptidase blockers, hit retest – biochemical, luminescence, single concentration, confirmation (AID 488912;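 active = mean inhibition across replicates above about 50%, limit read from the data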). Particulars: Recombinant SENP8, Z-RLRGG-aminoluciferin luminescence, 60 min; at 12.5 µM; active compounds read high.
Sentrin-specific protease 8 (Homo sapiens), sequence (Q96LD8 whole entry, looked up, the tested form may be a part): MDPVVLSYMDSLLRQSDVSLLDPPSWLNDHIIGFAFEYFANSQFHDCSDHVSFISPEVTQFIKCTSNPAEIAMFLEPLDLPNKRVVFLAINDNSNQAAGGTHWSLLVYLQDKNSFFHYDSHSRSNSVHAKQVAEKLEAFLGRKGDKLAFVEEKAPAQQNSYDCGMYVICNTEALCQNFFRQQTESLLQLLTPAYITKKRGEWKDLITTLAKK
Assay [2] concerns the target Sentrin-specific protease 6 (Homo sapiens) (UniProt Q9GZR1). Put plainly: inhibition of human SENP6 catalytic domain – biochemical, luminescence, single concentration, confirmation (AID 488915). Particulars: recombinant SENP6, Z-RLRGG-aminoluciferin luminescence; at 12.5 µM; active compounds read high.
Assay [3] deals with Sentrin-specific protease 7 (Homo sapiens) (UniProt Q9BQF6). The assay is described as follows: human SENP7 peptidase blockers, hit retest – biochemical, luminescence, single concentration, confirmation (AID 488917). The settings on record: recombinant SENP7, Z-RLRGG-aminoluciferin luminescence, 40 min; at 12.5 µM; active compounds read high.
Sentrin-specific protease 7 (Homo sapiens), sequence (Q9BQF6 706-1050 limits assumed): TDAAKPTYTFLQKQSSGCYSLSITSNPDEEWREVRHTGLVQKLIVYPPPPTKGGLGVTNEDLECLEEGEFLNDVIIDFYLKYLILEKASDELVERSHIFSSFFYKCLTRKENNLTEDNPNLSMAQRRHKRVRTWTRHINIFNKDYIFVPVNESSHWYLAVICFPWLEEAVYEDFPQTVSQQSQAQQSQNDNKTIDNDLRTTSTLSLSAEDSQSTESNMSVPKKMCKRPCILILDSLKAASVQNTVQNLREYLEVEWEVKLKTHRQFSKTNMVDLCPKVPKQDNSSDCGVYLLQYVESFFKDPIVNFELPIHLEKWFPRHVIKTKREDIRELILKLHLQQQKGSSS
In another assay the target is Caspase-3 (Homo sapiens) (UniProt P42574). Put plainly: human caspase-3 activity blockade, out-of-family – biochemical, single concentration, selectivity assay for SENP inhibitor project, confirmation (AID 488918;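 active = mean inhibition above about 50%, limit read from the data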;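 also: plate controls were enzyme with DMSO for no effect and wells without caspase-3 for full effect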). Particulars: purified caspase-3, Z-DEVD-aminoluciferin luminescence, 60 min; at 12.5 µM; active compounds read high.
Caspase-3 (Homo sapiens), sequence (P42574 28-227 limits assumed): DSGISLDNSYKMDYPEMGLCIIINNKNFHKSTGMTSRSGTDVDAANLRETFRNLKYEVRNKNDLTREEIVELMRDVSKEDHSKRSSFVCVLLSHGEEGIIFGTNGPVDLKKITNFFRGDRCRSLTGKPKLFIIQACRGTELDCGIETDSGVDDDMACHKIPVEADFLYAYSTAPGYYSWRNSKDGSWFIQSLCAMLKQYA
The nature of assay [4]: Ultra-Glo luciferase signal interference – biochemical, single concentration, SENP8 reaction pre-completed, artefact control for SENP inhibitor project, confirmation (AID 488919;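 active = mean inhibition above about 50% when retested at one dose, limit read from the data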;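 also: plate controls were DMSO wells with completed reaction for no effect and substrate without enzyme for full effect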). Particulars: Pre-incubated SENP8/Z-RLRGG-aminoluciferin, luciferase luminescence interference; at 12.5 µM; active compounds read high.

Some of the results follow. A number with no mark means an inactive call. Calls of active or inactive are those of the source.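 The calls were made as follows, unless noted: active = mean inhibition above about 50% in the one-dose retest (limit read from the data); inactive = the rest.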

Sentrin-specific protease 6 (Homo sapiens), sequence (Q9GZR1 628-1112 limits assumed): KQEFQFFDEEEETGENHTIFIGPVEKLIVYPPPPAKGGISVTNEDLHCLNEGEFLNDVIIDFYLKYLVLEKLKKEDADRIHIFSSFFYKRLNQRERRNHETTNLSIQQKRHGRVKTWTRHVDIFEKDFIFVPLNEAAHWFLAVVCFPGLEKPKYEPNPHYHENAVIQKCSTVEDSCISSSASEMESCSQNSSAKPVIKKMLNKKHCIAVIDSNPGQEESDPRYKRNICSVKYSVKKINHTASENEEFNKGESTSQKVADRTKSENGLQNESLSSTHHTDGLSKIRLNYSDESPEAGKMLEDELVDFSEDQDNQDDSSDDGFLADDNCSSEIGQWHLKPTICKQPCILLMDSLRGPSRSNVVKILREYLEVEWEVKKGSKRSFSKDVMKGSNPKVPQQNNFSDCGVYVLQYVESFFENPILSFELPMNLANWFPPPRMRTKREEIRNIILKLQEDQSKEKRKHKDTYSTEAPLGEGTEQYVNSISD

On to `O=c1oc2cc(O)ccc2cc1-c1ccc(F)cc1`, for which the inhibition in assay [1] was 98.4% (active); in assay [2], 99.7% (active); in assay [3] it was 103% (active); with Caspase-3 (Homo sapiens) it was 98.2% (active); in assay [4], 95.4% (active).

As for `O=c1c2c(nc3n1CCCCC3)sc1c(O)cccc12`, the inhibition is 53.6% (active) in assay [1]; 49.2% in assay [2]; 75.5% (active) in assay [3]; 59.4% (active) with Caspase-3 (Homo sapiens); 61.9% (active) in assay [4].

Regarding `Cc1cc(N=Nc2ccc3ccccc3c2)ccc1O`, the inhibition is 98.3% (active) in assay [1]; 98.9% (active) in assay [2]; 102% (active) in assay [3]; 85.7% (active) with Caspase-3 (Homo sapiens); 76.6% (active) in assay [4].

As to `O=C(Nc1nnc(C2CC2)s1)c1ccccn1`, the inhibition in assay [1] was 49.3%; in assay [2], 49.2%; in assay [3], 82.6% (active); with Caspase-3 (Homo sapiens), 83.6% (active); in assay [4] it was 59.4% (active).
